Calls of active or inactive are those of the source. No rule for the calls is given here.
test: RSV cytopathic effect inhibition in HEp-2 – cell-based, probe candidates (AID 2405); conditions: HEp-2 cells, hits give high values; at 100 µM unless noted

Maximum inhibition, inactive:
CCN(CC)CCCNC(=S)N1CCN(c2nc(-c3ccccc3)cs2)CC1 1.02% [at 0.2 µM]
Cc1cccc2c(=O)n3c(nc12)CCC3 1.55% [at 0.2 µM]
CN(C)CCCNC(=S)N1CCN(c2nc(-c3ccccc3)cs2)CC1 5.31% [at 25 µM]
C=CCN(C(=O)c1ccccc1Cl)c1nc(-c2ccc(OC)cc2)cs1 7.65%
CCCN1CCN(CCCNC(=O)c2cc3c(s2)-c2c(C)cccc2OC3)CC1 0.38% [at 0.2 µM]
O=C(Nc1nc(-c2ccc(Cl)cc2)cs1)c1cccc(Cl)c1 6.93% [at 25 µM]
Cc1cccc2c(=O)n(-c3ccccc3)c(SCC(=O)Nc3ccc4c(c3)CCC4)nc12 5.23% [at 12.5 µM]
Cc1cc(OC(=O)c2c(F)cccc2F)n(Cc2ccccc2)n1 0.49% [at 3.13 µM]
O=C(CSc1nc2ccccc2c(=O)n1-c1ccc(F)c(Cl)c1)Nc1ccc2c(c1)CCC2 6.32%
Cc1cccc2nc3n(c(=O)c12)CCC3 1.49% [at 25 µM]
O=C(CSc1nc2ccccc2c(=O)n1-c1ccc(F)cc1)Nc1ccc2c(c1)CCC2 2.76%
O=C(CSc1nc2ccccc2c(=O)n1-c1ccc(F)cc1F)Nc1ccc2c(c1)CCC2 5.7% [at 25 µM]
CCCCN(C(=O)c1ccccc1Cl)c1nc(-c2ccc(OC)cc2)cs1 5.05% [at 25 µM]
O=c1c2cc(Cl)cc(Cl)c2nc2n1CCC2 5.87%
O=c1c2cc(Br)ccc2nc2n1CC/C2=C/c1ccccc1 10.8%
COc1ccccc1NC(=O)CSc1nc2ccccc2c(=O)n1-c1ccc(F)cc1 3.44% [at 6.25 µM]
CC1CCCC(C)N1CCCNC(=O)c1cc2c(s1)-c1ccccc1OC2 (stereo not drawn) 0.79% [at 0.78 µM]
CC(=O)Nc1ccc2nc3n(c(=O)c2c1)CCC3 1.57% [at 50 µM]
Cc1cccc2c1-c1sc(C(=O)NCCCN3CCC(C)CC3)cc1CO2 0.67% [at 0.2 µM]
Cc1cccc2c1-c1sc(C(=O)NCCCN3CCCC(C)C3)cc1CO2 (stereo not drawn) 1.01% [at 0.78 µM]
COc1ccc(Cn2nc(C)cc2OC(=O)c2c(F)cccc2F)cc1 1.12% [at 0.39 µM]
CC1CC(C)CN(C(=O)CSc2nc3ccccc3c(=O)n2-c2ccc(F)cc2)C1 (stereo not drawn) 2.13%
COc1ccc(-c2csc(NC(=O)c3ccccc3F)n2)cc1 1.37%
OC1c2cc(Br)ccc2N=C2CCCCCN21 (stereo not drawn) 1.05%
O=C(Nc1nc(-c2ccccc2)cs1)c1ccccc1Cl 45.7% [at 12.5 µM]
CCOC(=O)C1(Cc2ccccc2C(F)(F)F)CCN(C2CCN(C(C)=O)CC2)CC1 1.32% [at 6.25 µM]
OC1c2c(F)cccc2N=C2CCCN21 (stereo not drawn) 0.86%
CC1(O)c2cc(Br)ccc2N=C2CCCN21 (stereo not drawn) 2.76%

Reference: PubChem BioAssay AID2405 (Southern Research Specialized Biocontainment Screening …, 2010)
